Compounds with a hit are over-represented: about 5.5% of the library has one in this group of screens.
Giardia kill – Small Molecules that selectively kill Giardia lamblia: qHTS; Giardia lamblia trophozoite viability; activity change, % at 7.66 µM, hits read low; actives 0.15% (n = 340,000); in the data active means activity change below about -80%; inconclusive means between about -30% and that limit;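 further: parasites exposed to compound for two days anaerobically before the ATP read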
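Trophozoites 100 cells/well + cpd; 48 hrs, 37 deg C, anaerobic. ATPLite 1-Step added, 15-30 min RT, luminescence read (ATP-based viability).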
ELG1 DNA repair – qHTS screen for small molecules that inhibit ELG1-dependent DNA repair in human embryonic kidney (HEK293T) cells expressing luciferase-tagged ELG1. HEK293T ELG1-luciferase reporter, luminescence, 16 h; DNA damage induced by 5-fluorouridine. Potency, µM (highest dose often 46.1 µM), for the others: top-dose activity change, negative = inhibition, hits mostly inhibitors. actives 2.3% (n = 330,000); further: potency means the concentration at half of the fitted maximal effect; nearly all actives have a fitted effect of over 55% in size
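In this reporter screen, reduction of luminescence relative to DMSO vehicle indicated activity. Compounds and 5-fluorouridine were added together to 2,000 cells per well, incubated for 16 hr at 37 °C, then developed with ONE-Glo.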
Coupling enz – qHTS Assay for Inhibitors of Fructose-1,6-bisphosphate Aldolase from Giardia Lamblia: Coupling assay counterscreen; coupling enzyme system counterscreen, AmpLite Red fluorescence; activity change, negative = inhibition, % at 58.2 µM, hits read low; actives 0.67% (n = 290,000); in the data active means activity change below about -30%
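Compounds tested against the coupling enzymes alone at 57.5 uM final; readout was AmpLite Red fluorescence (525/598 nm) after 20 min at RT.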
Sfp PPTase inh – qHTS Assay for Inhibitors of Bacillus subtilis Sfp phosphopantetheinyl transferase (PPTase) | Potency, µM, without a hit: largest response in the series, negative = inhibition, usual class: inhibitors | actives 3.5% (n = 310,000) | Biochemical Sfp PPTase activity, qHTS | 4'-phosphopantetheinyl transferase ffp (Bacillus subtilis), Q9F4F7;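 further: the enzyme is Sfp with the accession as filed and its product quenches rhodamine fluorescence; potency means the concentration at half of the fitted maximal effect; 0% = enzyme reaction without inhibitor and -100% = no enzyme wells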
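Sfp 15 nM + cpd, 15 min RT; start w/ rhodamine-CoA 5 uM, BHQ-2-YbbR 12.5 uM (final); 50 mM Hepes pH 7.6, 10 mM MgCl2, 0.01% NP-40, 0.01% BSA; read 525/598 nm at 0 and 30 min.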
An asterisk follows results filed as active; ? = inconclusive; nt = no result given. Unless noted, the call rests on the fitted dose curve; in most records, active means well fitted curve in the direction sought with a large enough effect; inconclusive means small, poorly fitted or top-dose-only effect, or another doubt; inactive means no such curve, though single readings can be large; an effect the other way counts as inactive or inconclusive. Unless noted, on the % scale 0 is the no-effect control and ±100 the full control effect.

SMILES	Giardia kill	ELG1 DNA repair	Coupling enz	Sfp PPTase inh
COc1ccc(-c2noc(N3CCC(C(=O)Nc4ccccc4OC)CC3)n2)cc1	-10	23µM*	-2	-2%
Cc1cccc(-n2cc[nH]c2=S)c1	-7	35%	2	56µM*
O=C(Nc1ccccc1C(=O)Nc1nnc(C(F)(F)F)s1)c1ccccc1	-19	4.6µM*	-15	2%
CCCN1CNc2c(c(=O)[nH]c(=S)n2CCc2c(C)cccc2C)C1	8	nt	nt	nt
Cc1nc(N)sc1-c1csc(Nc2cccc(O)c2)n1	-2	-27%	-20	-21%
CC(/C=N/Nc1nc(N2CCCCC2)nc(N2CCCCC2)n1)=C\c1ccccc1	12	8%	0	5%
CCCCCCCCCCCCCCCC[n+]1cccc2ccccc21	6	13µM*	4	25µM*
CC1(C)Oc2ccc3ccc(=O)oc3c2/C(=C/NCCN/C=C2\C(=O)C(C)(C)Oc3ccc4ccc(=O)oc4c32)C1=O	nt	8.2µM*	2	-14%
Cc1oc2c(c1C(=O)O)C(=O)c1ccccc1C2=O	?	8.2µM*	-29	?
CCOc1ccc(-c2nnc(SCC(=O)NC(C)(C)C)nc2-c2ccc(OCC)c(OC)c2)cc1OC	2	-18%	-2	-10%
O=C(Cc1ccccc1Cl)Nc1cc(S(=O)(=O)N2CCOCC2)ccc1N1CCOCC1	19	-13%	nt	nt
Cc1ccccc1-c1cc2c(nn1)-c1ccccc1C2=O	-18	?	-39*	-7%
O=C1CSC(c2ccccc2)N1Nc1nc(N2CCOCC2)nc(N2CCOCC2)n1 (stereo not given)	11	6.5µM*	-4	-2%
COC(=O)c1ccccc1NC(=S)N(Cc1ccc2c(c1)OCO2)Cc1cc2cc(OC)ccc2[nH]c1=O	3	10µM*	0	-1%
O=C(CSc1nc2ccc(N3CCOCC3)cc2c(=O)n1CCc1ccccc1)NCC1CCCO1 (stereo not given)	16	?	-31*	-8%
Cc1cccc(OCC(=O)NCCCNC(=O)c2cccnc2)c1	-4	27%	-2	19%
Cn1c(N/N=C/c2cccs2)nc2c1c(=O)n(Cc1ccccc1)c(=O)n2C	-20	-6%	3	20%
COc1cccc(OC)c1C(=O)Nc1sc2c(c1C#N)CCC2	-7	-12%	1	40µM*
O=C1N[C@H](Cc2ccccc2)COC(=O)[C@H](Cc2ccc(F)cc2)C/C=C\C[C@@H]1CC(=O)N(CCO)Cc1ccccc1	-7	?	nt	nt
Cc1ccc(NC(=O)C(NC2CCCc3ccccc32)c2ccccc2)cc1Cl (stereo not given)	-11	-10%	-11	45µM*
Cc1noc(NS(=O)(=O)c2ccc(NC(=O)CSc3nc4ccccc4s3)cc2)c1C	-4	?	22	50µM*
CC(C)=CCC/C(C)=C/CNC(=O)C[C@H]1C[C@H](C(=O)N2CCOCC2)[C@@]2(CCC3CCCC3)c3[nH]c4cc(CCC(=O)N(C)C)ccc4c3CCN2C1=O	1	23µM*	nt	nt
CCOc1ccc(C(=O)NC2CCN(C(=S)NCc3ccco3)CC2)cc1	0	2%	1	7.1µM*
CCCCn1c(N)c(N(CC)C(=O)C2=COCCO2)c(=O)[nH]c1=O	-24	3%	nt	nt
O=C(/C=C/c1ccccc1)N1CCCC1CO (stereo not given)	nt	nt	1	12%
CCc1cc2c(-c3ccccc3)cc(=O)oc2cc1OC(C)C(=O)O (stereo not given)	10	-3%	9	4%
CCN(CC)C(=O)CSc1nc(C)cc(-c2cccs2)c1C#N	-12	-12%	1	40µM*
CC#CCN1c2ccccc2[C@]23C[C@@H](C(=O)OC)N(S(=O)(=O)c4ccc5c(c4)OCCN5C)C2=NC(C(=O)OC)=C(C(=O)OC)[C@H]13	nt	nt	1	10%
COc1ccc(O)c(/C=N/Nc2nc(C)cc(-c3ccccc3)n2)c1	-25	nt	nt	nt

Assay outcomes: PubChem BioAssay, National Center for Advancing Translational Sciences (NCATS)
